# Data taken from PubChem BioAssay (NCATS).
# Unmarked numbers belong to inactive results. Records with an inconclusive call do not appear. A call without a number means that no potency is given here. Activity calls are given as the source filed them. Unless noted, calls come from the whole dose curve; as a rule, active = well fitted curve in the direction sought with a large enough effect; inconclusive = small, poorly fitted or top-dose-only effect, or another doubt; inactive = no such curve, though single readings can be large; an effect the other way counts as inactive or inconclusive.
# Tests used:
# [1] = target: Cytochrome P450 3A4 (Homo sapiens) (UniProt P08684); experiment: qHTS Assay for Inhibitors and Substrates of Cytochrome P450 3A4 (AID 884); note: nearly all actives have a fitted effect of over 50% in size; note: potency is the fitted concentration of half-maximal effect; for activity change, negative = inhibition: series mostly up to about 57 µM
# Summary of the method: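 Luminescent readout of luciferin produced by CYP3A4 (20 nM) dealkylation of Luciferin-PPXE, 25 uM (its KM). NADPH-driven reaction ran 60 min at RT after 10 min compound preincubation; data scaled to 57 uM ketoconazole as 100% inhibition.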
# [2] = target: Cytochrome P450 2D6 (Homo sapiens) (UniProt P10635); experiment: qHTS Assay for Inhibitors and Substrates of Cytochrome P450 2D6 (AID 891); note: nearly all actives have a fitted effect of over 60% in size; note: potency is the fitted concentration of half-maximal effect;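 for activity change, negative = inhibition: luciferin methyl ether substrate demethylated by CYP2D6 with NADPH regeneration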
# Summary of the method: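 Luminescent read-out of luciferin formed by 5 nM human CYP2D6 demethylating 30 uM Luciferin-ME EGE (Km level) over 60 min at room temperature after NADPH regeneration addition. Data normalized to full inhibition by 1.43 uM quinidine.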
# [3] = target: Cytochrome P450 2C19 (Homo sapiens) (UniProt P33261); experiment: qHTS Assay for Inhibitors and Substrates of Cytochrome P450 2C19 (AID 899); note: nearly all actives have a fitted effect of over 60% in size; note: potency is the fitted concentration of half-maximal effect
# Summary of the method: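 Reactions contain 5nM enzyme, 10uM Luciferin-H EGE (KM) and 50mM KPO4; compound preincubates 10 min at 37C, NADPH regeneration starts turnover for 60 min. Luminescence after detection reagent gives activity.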
# [4] = target: Cytochrome P450 3A4 (Homo sapiens) (UniProt P08684); experiment: qHTS Assay for Activators of Cytochrome P450 3A4 (AID 885); note: nearly all actives have a fitted effect of over 65% in size; note: potency is the fitted concentration of half-maximal effect
# Summary of the method: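 Luminescent readout of luciferin formed from 25 uM Luciferin-PPXE (KM level) by 20 nM CYP3A4 in 200 mM KPO4, with 60 min NADPH-driven reaction at room temperature after 10 min compound exposure. Ketoconazole (57 uM) defined 100% inhibition.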
# [5] = qHTS Assay for Identification of Small Molecule Agonists for Hypoxia Response Element Signaling Pathway (AID 914; active = well fitted activation curve with a large enough effect in the signal ratio, with a control signal flat, not every such curve was filed as active; the % refers to the signal ratio); conditions: ME-180 (cervical carcinoma) HRE-bla reporter, beta-lactamase ratio, CoCl2, 17 h; active compounds read high
# Summary of the method: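 HRE-bla ME-180 assay for agonist-like enhancement of an EC50 CoCl2 stimulus: 17 h at 37 degrees Celsius, CCF4 for 2.5 h, ratiometric 460/530 nm signal converted to %Activity and fitted to AC50.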
# [6] = Confirmation and Secondary Assay for Modulators of Hemoglobin Beta Chain Splicing at IVS2 654 locus (AID 910);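 note: HeLa cells stably carrying EGFP split by mutant beta-globin IVS2-654 intron; per-well total GFP intensity by laser scanning cytometry after 2-day treatment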
# Summary of the method: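 Readout: per-well total peak green fluorescence (488 nm ex, 500–520 nm em) from objects 5–250 µm, reflecting correct splicing of an EGFP-654 reporter. Compounds were applied for 2 days at 37 °C to overnight-plated HeLa EGFP-654 cells; controls were DMSO and 500 nM IVS2-654 PNA.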
# [7] = Confirmation and Secondary Assay for Modulators of Hemoglobin Beta Chain Splicing at IVS2 705 locus (AID 930);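 note: HeLa cells stably expressing the EGFP-705 splicing reporter; GFP fluorescence per well restored by corrected splicing of the IVS2-705 intron in EGFP; series mostly up to about 46 µM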
# Summary of the method: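 HeLa IVS2-705 EGFP reporter cells, 500/well, compound 2 d at 37C; correct splicing yields fluorescent EGFP. Control: 500 nM antisense PNA. Read-out: total peak GFP intensity.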
# Sequence of Cytochrome P450 3A4 (Homo sapiens) (P08684 whole entry, looked up): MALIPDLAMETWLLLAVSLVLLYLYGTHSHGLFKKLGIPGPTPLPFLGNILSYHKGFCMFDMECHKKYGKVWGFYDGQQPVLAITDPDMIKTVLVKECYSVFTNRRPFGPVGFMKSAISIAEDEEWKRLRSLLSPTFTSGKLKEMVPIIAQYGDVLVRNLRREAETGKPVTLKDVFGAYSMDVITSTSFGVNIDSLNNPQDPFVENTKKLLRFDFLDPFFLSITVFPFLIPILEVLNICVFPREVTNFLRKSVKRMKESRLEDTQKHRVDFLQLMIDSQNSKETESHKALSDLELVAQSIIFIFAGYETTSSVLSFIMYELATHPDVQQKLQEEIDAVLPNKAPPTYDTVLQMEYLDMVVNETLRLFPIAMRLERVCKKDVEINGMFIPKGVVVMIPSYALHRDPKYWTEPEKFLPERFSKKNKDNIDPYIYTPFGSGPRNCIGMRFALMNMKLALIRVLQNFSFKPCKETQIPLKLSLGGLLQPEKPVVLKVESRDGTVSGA
# Sequence of Cytochrome P450 2D6 (Homo sapiens) (P10635 whole entry, looked up): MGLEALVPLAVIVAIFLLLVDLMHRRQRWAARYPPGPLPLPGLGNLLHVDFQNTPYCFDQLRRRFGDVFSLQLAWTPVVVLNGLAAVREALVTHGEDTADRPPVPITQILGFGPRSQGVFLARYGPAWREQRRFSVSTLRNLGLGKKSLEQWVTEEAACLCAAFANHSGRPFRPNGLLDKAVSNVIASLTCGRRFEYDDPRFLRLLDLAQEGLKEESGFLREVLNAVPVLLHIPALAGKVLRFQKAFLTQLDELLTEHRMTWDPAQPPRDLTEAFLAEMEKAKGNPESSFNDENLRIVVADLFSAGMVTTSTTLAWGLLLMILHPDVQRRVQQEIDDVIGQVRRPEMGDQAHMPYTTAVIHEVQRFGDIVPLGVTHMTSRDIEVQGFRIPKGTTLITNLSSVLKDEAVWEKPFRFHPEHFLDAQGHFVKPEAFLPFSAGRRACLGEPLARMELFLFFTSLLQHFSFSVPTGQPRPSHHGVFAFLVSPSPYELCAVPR
# Sequence of Cytochrome P450 2C19 (Homo sapiens) (P33261 whole entry, looked up): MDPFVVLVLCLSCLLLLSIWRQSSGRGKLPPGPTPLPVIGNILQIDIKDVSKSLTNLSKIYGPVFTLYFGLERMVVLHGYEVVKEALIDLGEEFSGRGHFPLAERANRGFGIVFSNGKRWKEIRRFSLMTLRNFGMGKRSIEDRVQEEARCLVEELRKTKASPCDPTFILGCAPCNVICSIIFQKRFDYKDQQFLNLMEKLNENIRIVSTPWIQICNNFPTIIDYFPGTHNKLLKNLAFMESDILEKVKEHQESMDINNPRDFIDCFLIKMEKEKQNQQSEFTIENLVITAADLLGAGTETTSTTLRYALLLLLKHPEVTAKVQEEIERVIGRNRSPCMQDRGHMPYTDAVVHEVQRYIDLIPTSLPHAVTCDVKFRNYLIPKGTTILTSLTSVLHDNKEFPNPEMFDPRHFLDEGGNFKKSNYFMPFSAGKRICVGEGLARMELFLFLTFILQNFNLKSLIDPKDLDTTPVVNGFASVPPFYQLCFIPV
compound,measurement,setting,value
CC1CCC(C(=O)O)NC1c1ccc(-c2ccco2)cc1 (stereo not drawn),"activity change, negative = inhibition",[1],-4.5% [at 11.4 µM]
same,Potency,[2],inactive
same,Potency,[3],inactive
COc1ccc(COC(=O)N/N=C2/C[C@@H](O)[C@@H](O)[C@@H]3[C@@H]4C(=O)N(c5cccc(Oc6ccccc6)c5)C(=O)[C@H]4CC[C@H]23)cc1,Potency,[1],3.16 µM (active)
same,"activity change, positive = activation",[4],-68.2% [at 11.4 µM]
same,activation,[5],-10.1%
COC(=O)NC(c1ccc(F)cc1)C(C(C)=O)C(=O)OC (stereo not drawn),"activity change, negative = inhibition",[1],-15% [at 11.4 µM]
same,Potency,[3],inactive
COc1ccc(-c2cc(=O)c3ccccc3o2)cc1,Potency,[1],2 µM (active)
same,Potency,[4],inactive
same,outcome,[6],inactive
same,outcome,[7],inactive
CC(=O)c1ccc(OC2C=CC(c3ccc(Cl)cc3)OC2CO)cc1 (stereo not drawn),"activity change, negative = inhibition",[1],-21.5% [at 11.4 µM]
same,Potency,[2],inactive
same,Potency,[3],5.01 µM (active)
COc1ccc(/C=C/C(=O)c2ccccc2O)cc1,"activity change, negative = inhibition",[1],-17.2% [at 11.4 µM]
same,Potency,[2],3.16 µM (active)
same,Potency,[3],1.26 µM (active)
COc1ccc(-c2cc(=O)c3ccccc3o2)cc1OC,Potency,[1],7.94 µM (active)
same,Potency,[4],inactive
same,outcome,[6],inactive
same,outcome,[7],inactive
Cc1ccccc1OC1C=CC(C#Cc2ccc(Br)cc2)OC1CO (stereo not drawn),"activity change, negative = inhibition",[1],-26.7% [at 11.4 µM]
same,Potency,[2],inactive
same,Potency,[3],inactive
CSCCC(NC=O)C(=O)NC(CC(C)C)C(=O)NC(Cc1ccccc1)C(=O)O (stereo not drawn),Potency,[1],inactive
same,outcome,[6],inactive
CC(=O)OCC1OC(C#Cc2ccc(C)cc2C)C=CC1OC(C)=O (stereo not drawn),Potency,[1],3.16 µM (active)
same,Potency,[2],3.98 µM (active)
C=CCC1C=CC(Oc2ccc(OC)cc2)C(COC(=O)c2ccc(Br)cc2)O1 (stereo not drawn),Potency,[1],3.16 µM (active)
same,Potency,[3],3.16 µM (active)
CC1(C)C(=O)C=C[C@@]2(C)C1C=C[C@@]1(C)C2CC[C@@]2(C)C(c3ccoc3)OC(=O)C3OC312 (stereo partly drawn),Potency,[1],7.94 µM (active)
same,Potency,[4],inactive
same,outcome,[6],inactive
same,outcome,[7],inactive
COc1c(-c2coc3cc4c(cc3c2=O)CC(OC(C)=O)C(C)(C)O4)ccc2c1C=CC(C)(C)O2 (stereo not drawn),Potency,[1],inactive
same,Potency,[4],5.01 µM (active)
same,outcome,[6],inactive
same,outcome,[7],inactive
CCOC(=O)OCC1OC(C#Cc2ccc(C(C)(C)C)cc2)C=CC1OC(=O)OCC (stereo not drawn),"activity change, negative = inhibition",[1],-12.4% [at 11.4 µM]
same,Potency,[2],inactive
same,Potency,[3],inactive
COC(=O)C/C=C/C(C)C(OC)c1ccccc1Br (stereo not drawn),"activity change, negative = inhibition",[1],-5.95% [at 11.4 µM]
same,Potency,[2],inactive
same,Potency,[3],inactive
CCOC(=O)OCC1OC(c2ccc(C(C)=O)cc2)C=CC1Oc1ccc(-c2ccccc2)cc1 (stereo not drawn),"activity change, negative = inhibition",[1],-27.8% [at 11.4 µM]
same,Potency,[2],inactive
same,Potency,[3],inactive
C#CCCCO/N=C1/C[C@@H](O)[C@@H](O)[C@@H]2[C@@H]3C(=O)N(C4CCCCC4)C(=O)[C@H]3CC[C@@H]12,Potency,[1],3.16 µM (active)
same,"activity change, positive = activation",[4],-78.4% [at 11.4 µM]
same,activation,[5],-13.1%
CC(C)=CCc1c(O)cc2occ(-c3ccc4c(c3)OCO4)c(=O)c2c1O,Potency,[1],3.98 µM (active)
same,Potency,[4],inactive
same,outcome,[6],inactive
same,outcome,[7],inactive
Cc1cc(=O)oc2cc(OC3C=CC(C#CC(C)(C)C)OC3CO)ccc12 (stereo not drawn),"activity change, negative = inhibition",[1],-2.04% [at 11.4 µM]
same,Potency,[2],inactive
same,Potency,[3],inactive
C=CC(C1=CC(=O)C(OC)=CC1=O)c1ccc(OC)cc1 (stereo not drawn),Potency,[1],25.1 µM (active)
same,Potency,[4],inactive
same,outcome,[6],inactive
same,outcome,[7],inactive
C=CCCCCCCCCCCCC(O)CC(O)COC(C)=O (stereo not drawn) (tested in a mixture with another compound),Potency,[1],inactive
same,outcome,[6],inactive
same,outcome,[7],inactive
O=C(O)C1Cc2c([nH]c3ccccc23)C(c2ccccc2)N1 (stereo not drawn),"activity change, negative = inhibition",[1],-14.4% [at 11.4 µM]
same,Potency,[2],3.98 µM (active)
same,Potency,[3],inactive
